# Potency and affinity values are given separately. Active and inactive are the calls of the source. A call without a number means that no potency is given here. How the calls were made is not given here.
# Test: inhibitors of orthopox intermediate gene expression, dose response, cell-based, single fluorophore reporter, dry powder (AID 1117271)
compound,measurement,value
COc1ccccc1-c1ccc(CN(C)C[C@@H]2Oc3cc(C#C[C@@H](C)O)ccc3S(=O)(=O)N([C@@H](C)CO)C[C@@H]2C)cc1,outcome,inactive

# Reference: PubChem BioAssay AID1117271 (Broad Institute, 2014)
